Bioassay records deposited in PubChem BioAssay by several laboratories.
SMARCA2 act = SMARCA2 (BRM) function activators, primary screen, cell-based, luminescence, high throughput; MG213 cells, MMTV-luciferase reporter, dexamethasone, overnight; activation, % at 9.1 µM; 1% of 370,000 active; in the data active = activation above about 7.8%;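 also: 0% = vehicle wells and 100% = reference activator wells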
CDK5 p35 inh = inhibitors of human CDK5/p35 kinase, primary screen, biochemical, single concentration; inhibition, % at 10 µM; Cyclin-dependent kinase 5 (Homo sapiens) + Cyclin-dependent kinase 5 activator 1 (Homo …; Recombinant CDK5/p35, ADP-Glo luminescence, 60 min; AID 488839, 2010; 0.01% of 330,000 active;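 active = highest replicate inhibition of at least 50% and at least 75% of replicates reaching 50%; inconclusive = only one of the two criteria met; inactive = both criteria failed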;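 also: plate controls were DMSO neutral control for no effect and GW8510 at 10 µM for full effect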
Dyrk1A ADPGlo = rat Dyrk1A kinase inhibitors, primary screen, biochemical, single point, plate reader; ADP-Glo luminescence, NFATc1 peptide; 0.43% of 310,000 active; inhibition, % at 12.5 µM; AID 504441, 2011; in the data active = inhibition above about 50%;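 also: plate controls were vehicle with enzyme for no effect and no enzyme for full effect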
Rtt109 HAT inh = inhibitors of C. albicans Rtt109/Vps75 HAT, primary screen, biochemical, ThioGlo CoA-SH fluorescence, plate reader; Histone acetyltransferase RTT109 (Candida albicans (strain SC5314 / ATCC MYA-2876)), …; purified Rtt109/Vps75, 4 h; inhibition, % at 34.9 µM; 0.16% of 330,000 active;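 active = inhibition of at least 50% in every replicate; inconclusive = best replicate reaches 50% inhibition but some replicates fall short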
Target sequence (Q5AAJ8 whole entry, looked up): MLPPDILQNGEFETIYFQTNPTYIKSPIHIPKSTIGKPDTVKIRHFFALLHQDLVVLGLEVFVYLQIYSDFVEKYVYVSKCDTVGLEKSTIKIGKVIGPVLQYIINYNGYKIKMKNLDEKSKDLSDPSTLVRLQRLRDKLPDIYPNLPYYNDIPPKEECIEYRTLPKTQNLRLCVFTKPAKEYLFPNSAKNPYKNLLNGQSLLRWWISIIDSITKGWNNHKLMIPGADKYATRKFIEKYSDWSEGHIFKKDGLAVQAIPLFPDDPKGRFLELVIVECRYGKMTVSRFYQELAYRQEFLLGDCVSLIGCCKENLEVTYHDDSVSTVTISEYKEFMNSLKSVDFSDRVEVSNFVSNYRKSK
esBAF inh = Bmi1 luciferase reporter increase in mESCs, primary screen, esBAF inhibitor project, mouse ES cells, Bmi1 luciferase knock-in, single point; 24 h; 100% = twice the neutral-well signal; 2% of 350,000 active; reporter increase, % at 12.5 µM; AID 602393, 2012; in the data active = activation above about 40%; inconclusive = no clear call, values can overlap the other calls;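 also: 0% = median of the plate's neutral control wells and 100% = double that signal; a rise in the Bmi1 reporter signal indicates esBAF inhibition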
dFosB activator = activators of delta FosB homodimer, primary screen, biochemical, fluorescence polarization, TAMRA-CDK5 oligo, single point; purified delta FosB; percent of positive-control signal above neutral wells; activation, % at 25 µM; 0.99% of 340,000 active;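 active = mean activation above about 17%, with every replicate also reaching it, limit read from the data, passing the limit was not always enough; inconclusive = only one of the two conditions met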
An asterisk follows results filed as active; ? = inconclusive; . = not tested or not shown. Sampled rows, rich in hits. Any-hit rate of the full collection: about 3.2%.

SMILES | SMARCA2 act | CDK5 p35 inh | Dyrk1A ADPGlo | Rtt109 HAT inh | esBAF inh | dFosB activator
Cc1ccc(N2CN=C(c3ccccc3)NC2=S)cc1 | 2 | 1 | -13 | -2 | 57* | -2
Cc1ccc(S(=O)(=O)N(C)C[C@H]2Oc3cc(C#Cc4ccncc4)ccc3S(=O)(=O)N([C@@H](C)CO)C[C@H]2C)cc1 | . | . | . | . | 0 | .
O=C(CNC(=O)c1ccc(Br)o1)NC12CC3CC(CC(C3)C1)C2 | -1 | 1 | 3 | 58* | . | -5
COc1ccc(C(O)c2nc(-c3ccc4ccccc4c3)cs2)cc1 (stereo unspecified) | -1 | . | . | . | 58* | .
COc1ccc(-c2cc(-c3ccc(Cl)cc3)n[nH]2)c(O)c1 | 1 | 0 | -7 | 5 | . | -2
CCCOc1ccc(C(=O)Nc2ccccc2[N+](=O)[O-])cc1 | 2 | 0 | 0 | 0 | 64* | 3
Cc1ccc(/C(N)=N/OC(=O)Cc2cccs2)cc1 | 5 | 0 | 6 | 6 | 55* | 1
COc1ccc(NC(=O)N(C)C[C@@H]2Oc3ccc(NS(=O)(=O)c4ccc(C)cc4)cc3CC(=O)N([C@@H](C)CO)C[C@@H]2C)cc1 | . | . | . | . | 1 | .
Cc1ccccc1NC(=O)CSc1nnc(NC(=O)C2CC2)s1 | 0 | -2 | -5 | 5 | -8 | -5
O=C(O)C[C@H]1CC[C@H](NC(=O)c2ccncc2)[C@@H](CO)O1 | . | . | . | . | 6 | .
CCOC(=O)CC(=O)COc1nc2cc3c(nc2o1)CCCC3 | 4 | 1 | 7 | -1 | 59* | -3
CO[C@H]1CN(C)C(=O)c2cc(NS(=O)(=O)c3cccc(F)c3)ccc2OC[C@H](C)NC[C@H]1C | . | . | . | . | -6 | .
C/C=C/c1ccc2c(c1)O[C@@H](CN(C)C(=O)Cc1ccncc1)[C@@H](C)CN([C@@H](C)CO)S2(=O)=O | . | . | . | . | -4 | .
O=C1/C(=C/c2cccc([N+](=O)[O-])c2)Oc2cc(O)ccc21 | -1 | -1 | 11 | -17 | -1 | -13
O=C(/C=C/c1ccccc1)c1ccc2ccccc2c1 | 3 | 1 | . | -1 | 68* | -10
CCCc1cc(C(=O)Nc2cccc(C(C)=O)c2)no1 | 7.9* | 0 | 5 | -7 | 51* | -1
Cc1cc(OCC(=O)Nc2ccc(N3CCCC3)cc2)cc(C)c1Cl | 0 | 0 | 2 | 5 | 4 | 65*
Cc1cccc(Nc2nc(NCc3ccco3)nc(N)c2[N+](=O)[O-])c1 | 1 | -1 | 17 | -5 | -5 | 5
O=C(Nc1cccnc1)c1ccc(F)cc1 | -5 | 3 | 24 | 19 | 2 | 3
COc1ccc2c(c1)CCc1c(C(=O)N3CCCCCC3)noc1-2 | 3 | 1 | 4 | -6 | 44* | -2
COc1ccc(S(=O)(=O)Nc2ccc3c(c2)C(=O)N([C@@H](C)CO)C[C@@H](C)[C@H](CN(C)S(=O)(=O)c2cccs2)OCCCC[C@H](C)O3)cc1 | . | . | . | . | 4 | .
CN1C(=O)c2cc(NC(=O)Nc3ccccc3F)ccc2OC[C@H]2O[C@@H](CC(=O)NCc3ccc(-c4ccccc4)cc3)CC[C@H]21 | . | . | . | . | 2 | .
CNC(=O)C[C@@H]1CC[C@H]2[C@H](COc3ccc(NC(=O)Nc4ccccc4F)cc3C(=O)N2C)O1 | . | . | . | . | -3 | .
COC(=O)c1ccc(C(=O)N=c2sccn2C)cc1 | 7 | 2 | -3 | -6 | 60* | -25
COc1ccc(C2CC(=O)c3cc(OC)ccc3O2)cc1 (stereo unspecified) | 0 | 0 | -2 | 3 | 52* | -14
SMILES | SMARCA2 act | CDK5 p35 inh | Dyrk1A ADPGlo | Rtt109 HAT inh | esBAF inh | dFosB activator
Cc1ccc(C(=O)NCCCc2ccccc2)c(Cl)c1 | 4 | 0 | -1 | 1 | 42* | -2
COc1cc(/C=N/NC(=O)c2cc(-c3ccccc3)nc3ccccc23)ccc1O | 1 | -5 | 2 | -11 | 6 | -9
CCS(=O)(=O)Nc1ccc(-c2nnc(SCC(=O)OC)o2)cc1 | -3 | 1 | 0 | -3 | 6 | -3
O=c1sc(Nc2ccccc2)nc2ccsc12 | 7 | 0 | 14 | 18 | 82* | -7
c1ccc2c(-c3csc(-c4ccncc4)n3)c[nH]c2c1 | 1 | -1 | -2 | -8 | 52* | -2
CNc1cc(-c2ccc(OC)nc2)ncn1 | 1 | . | . | . | 50* | .
O=C(Nc1ccc(Cl)cc1)Nc1nc(-c2ccccc2O)cs1 | -8 | -1 | 5 | 3 | -3 | -3
C[C@@H](NC(=O)[C@H]1[C@H](CO)[C@H]2Cn3c(cccc3=O)[C@@H]1N2Cc1ccncc1)c1ccccc1 | . | . | . | . | -1 | .
CCN1CCN(C(=O)c2cc(COc3ccc(C(C)=O)cc3OC)on2)CC1 | 4 | 0 | 2 | -2 | 71* | -8
Cc1oc(C(C)(C)C)cc1C(=O)Nc1ccc2c(c1)OCCO2 | 4 | 3 | 8 | 6 | 44* | 2
Clc1ccccc1OCc1nnc(-c2ccccc2Br)o1 | 4 | 0 | . | -1 | 115* | -1
CCOC(=O)c1oc2cccc(O)c2c1C | 5 | 1 | 27 | 16 | 48* | -4
CCN(CC)CCOC(=O)c1ccc(N/C=C(/C#N)c2nc(-c3ccc(OC)c(OC)c3)cs2)cc1 | 1 | 1 | 0 | 2 | . | 165*
CCCC(=O)Nc1ccc2c(c1)OC[C@@H](C)N(Cc1ccccc1F)C[C@H](C)[C@H](OC)CN(C)C2=O | . | . | . | . | -3 | .
Cc1ccccc1NC(=O)COc1coc(CN2CCCc3ccccc32)cc1=O | -2 | 1 | -7 | 7 | -3 | -12
CCC(C)N(C(=O)CSc1nnc(-c2cc(OC)c(OC)c(OC)c2)o1)C(C)CC (stereo unspecified) | -6 | . | . | . | . | .
Cc1ccc(Nc2n[nH]c(=S)s2)cc1C | 8 | . | . | . | 51* | .
O=c1c2ccccc2cnn1CCOc1cccc(Br)c1 | 5 | 1 | 0 | -10 | 49* | -8
CCC(=O)Nc1ccc2c(c1)OC[C@@H](C)N(C(=O)C1CC1)C[C@H](C)[C@@H](OC)CN(C)C2=O | . | . | . | . | -5 | .
O=C(NNc1cccc(Cl)n1)c1ccc(Cl)cc1Cl | 2 | 2 | -5 | 1 | 52* | 1
S=C(Nc1ccc2c(c1)OCO2)Nc1ccc2c(c1)OCO2 | 4 | 0 | -5 | 2 | 51* | 0
CN(C)CC#Cc1ccc([C@H]2[C@H](CO)N3CCCCN(C(=O)Nc4ccc(F)cc4)C[C@@H]23)cc1 | . | . | . | . | -5 | .
Cc1ccc(NC(=O)c2cccnc2)cc1C | 2 | 0 | 4 | 0 | 49* | 4
CC(C)Cn1c(=O)c(C(=O)Nc2ccccc2S(N)(=O)=O)c(O)c2ccccc21 | 1 | -1 | 5 | -7 | 13 | 1
N/C(=N\OC(=O)COc1ccc(Cl)cc1Cl)c1ccncc1 | 0 | -1 | -4 | -1 | 71* | -9
Cc1nccc(-c2ccc3c(c2)OCO3)n1 | 1 | 2 | -6 | -3 | . | -7
